Screening data (PubChem)
ALDH1A1 block: ALDH1A1 (human) enzyme inhibition. Purified ALDH1A1, NADH fluorescence, propionaldehyde substrate. Potency, µM (series often up to 75.3 µM), inactives show top-dose activity, negative = inhibition, hits mostly inhibitors. 220,000 tested, 7.3% active. AID 1030; active = well fitted inhibition curve with a large enough effect, not every such curve was filed as active; inconclusive = small, poorly fitted or top-dose-only effect, or another doubt; inactive = no such curve, though single readings can be large or run the other way;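 also: plate controls were no enzyme wells and a reference inhibitor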
Target sequence (P00352 whole entry, looked up): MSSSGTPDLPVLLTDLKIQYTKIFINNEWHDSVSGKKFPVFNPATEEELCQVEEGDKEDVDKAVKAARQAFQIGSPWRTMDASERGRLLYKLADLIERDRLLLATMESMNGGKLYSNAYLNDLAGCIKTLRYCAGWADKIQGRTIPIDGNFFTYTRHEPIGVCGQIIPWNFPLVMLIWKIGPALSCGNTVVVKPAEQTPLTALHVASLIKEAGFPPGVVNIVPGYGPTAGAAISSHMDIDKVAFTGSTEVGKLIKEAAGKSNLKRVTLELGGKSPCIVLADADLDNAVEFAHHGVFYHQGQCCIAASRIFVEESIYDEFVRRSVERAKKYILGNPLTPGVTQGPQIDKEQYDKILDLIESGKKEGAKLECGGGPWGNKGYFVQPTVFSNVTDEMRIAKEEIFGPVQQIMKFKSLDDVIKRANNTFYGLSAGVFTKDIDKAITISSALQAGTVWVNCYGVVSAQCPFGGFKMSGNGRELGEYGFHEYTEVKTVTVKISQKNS
LMNA splice mod: changes lamin A minigene splicing in HeLa cells; 200,000 tested, 0.01% active; Potency, µM (top dose mostly 46.1 µM), inactives show at the top dose ratio change, negative = inhibition, most hits filed as inhibitors; HeLa LMNA splicing GFP/RFP minigene ratio, 48 h; active = well fitted inhibition curve with a large enough effect in the signal ratio, with a control signal flat, not every such curve was filed as active; inconclusive = small, poorly fitted or top-dose-only effect, or effect the other way, or a change in a side signal; the % refers to the signal ratio; also: % is scaled to controls: 0 for no effect and ±100 for the full control effect
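S3 HeLa stable clones carrying a lamin A-EGFP splicing minigene plus DsRed2 were seeded at 600 cells/well in Opti-MEM with 2% FBS, pin-dosed and incubated 48 h at 37°C. Acumen cytometry (488 nm) gave the GFP/RFP total-intensity ratio.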
HttQ103 aggreg: reduces HttQ103-GFP aggregates in PC12 cells | PC12 HttQ103-GFP aggregates, Acumen cytometry, 40 h | Potency, µM (series often up to 46.1 µM), for inactives: at the top dose activity change, negative = inhibition, most hits filed as inhibitors | 220,000 tested, 1.1% active | AID 1688; also: % is scaled to controls: 0 for no effect and ±100 for the full control effect; nearly all actives have a fitted effect of over 60% in size
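Steps: seed 1500 PC12 HTTQ103-GFP cells/well; add tebufenozide, 100 nM final; add compound titration; add ATPLite reagent; quantify GFP aggregates by laser scanning cytometry.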
HPGD block: inhibitors of human 15-hydroxyprostaglandin dehydrogenase (HPGD) | AID 894 | Potency, µM, without a hit: at the highest dose activity change, negative = inhibition, usual class: inhibitors | P15428 | 150,000 tested, 4.3% active | purified HPGD, NADH fluorescence kinetic, PGE2 substrate; active = well fitted inhibition curve with a large enough effect, not every such curve was filed as active; inconclusive = small, poorly fitted or top-dose-only effect, or another doubt; inactive = no such curve, though single readings can be large or run the other way; also: % is scaled to controls: 0 for no effect and ±100 for the full control effect
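20 nM HPGD preincubated 15 min at room temperature with compound in 50 mM Tris-HCl pH 8, 0.01% Tween 20. Started with 1 mM NAD+ and 30 uM prostaglandin E2; NADH fluorescence (360/450 nm) read 5 times over 30-s intervals, last minus first.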
HTT ATP protect: Huntington cell model cytoprotection by ATP luminescence. PC12 HTT-Q103 induced, cytoprotection, ATP luminescence, 40 h. Potency, µM (titrated, usually from 56.4 µM), for the others: cytoprotection (ATP increase), usual class: activators. 230,000 tested, 0.14% active; also: % of control where 0% means no effect; nearly all actives have a fitted effect of over 45% in size
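Quantitative HTS on tebufenozide-induced (100 nM) PC12 cells expressing HTTQ103 exon 1–GFP; compounds tested as a concentration series; survival measured via cellular ATP.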
An asterisk follows results filed as active; ? = inconclusive; / = no result shown; [ ] = dose if it differs, or a comment. A selection: hits, their analogues and other compounds. The true share with any hit is near 8.8%. Unless noted, calls follow the shape of the dose curve; as a rule, active = well fitted curve in the direction sought with a large enough effect; inconclusive = small, poorly fitted or top-dose-only effect, or another doubt; inactive = no such curve, though single readings can be large; an effect the other way counts as inactive or inconclusive. Potency is read from the fitted curve at half-maximal effect.

SMILES	ALDH1A1 block	LMNA splice mod	HttQ103 aggreg	HPGD block	HTT ATP protect
CCN(CC)S(=O)(=O)c1ccc2c(c1)N(CC(=O)N1CCN(c3cccc(OC)c3)CC1)C(=O)CO2	/	1%[46 µM]	/	/	/
O=C(CC1Sc2ccccc2NC1=O)Nc1cccc(-c2nnc3n2CCCCC3)c1 (configuration not stated)	-1%	0%	-4%	32µM*	2%[10 µM]
CC(=O)Nc1cccc(NC(=O)CSc2ccc(C(F)(F)F)cc2[N+](=O)[O-])c1	?	-4%	15%	?	16%
Cc1cc(C)c(C#N)c(SCS(=O)Cc2ccc(Cl)cc2)n1 (configuration not stated)	?	-4%	-1%	-17%	-22%
Cc1cc(C(=O)NCC(=O)OCC(=O)Nc2ccc(OC(F)F)cc2)ccc1[N+](=O)[O-]	3.2µM*	10%	6%	-27%	25%[10 µM]
O=C(CN(Cc1ccco1)C(=O)CNS(=O)(=O)c1ccccc1)NC1CCCCC1	4%	2%	16%[9.22 µM]	-2%	15%
Cc1cc(/C=C(\C#N)C(=O)NCc2ccco2)c(C)n1-c1ccc(C(=O)O)cc1	2%	?	-14%[9.22 µM]	/	4%[10 µM]
CN[C@@H]1[C@H](O)[C@H](NC)[C@@H]2O[C@]3(O)C(=O)C[C@@H](C)O[C@H]3O[C@@H]2[C@H]1O	/	/	/	/	51%
O=C(Nc1ccc(NC(=O)c2ccco2)cc1)c1cnccn1	25µM*	9%	14%	-21%	-62%
COc1ccc(C(=O)NCc2ccccc2OC)c(OC)c1	?	-6%	?	28µM*	-11%[10 µM]
CCCCCCCCCC[Si](C)(C)CCC(=O)N[C@@H](Cc1ccc(C)cc1)c1ccccc1	/	/	/	/	-8%[1.9 µM]
Cc1ccc(C(=O)NCC(c2ccc(Cl)cc2)N2CCCCC2)cc1 (configuration not stated)	/	-4%[46 µM]	/	/	/
CCc1ccc(CNC(=O)CN2C(=O)C3CCCCN3c3ccc(C(=O)N4CCCC4)cc32)cc1 (configuration not stated)	/	-1%[46 µM]	/	/	/
O=C(OCc1ccco1)c1ccc(S(=O)(=O)N2CCCCC2)cc1	28µM*	-6%	-2%	-16%	-4%
O=c1cc(CO)oc(C(Nc2ccccn2)c2ccc(F)cc2)c1O (configuration not stated)	8.9µM*	-18%	-9%	-22%	4%[10 µM]
N#Cc1ccc(CN2CC[C@@]3(CCCN(C(=O)c4ccco4)C3)C2)cc1	14µM*	/	/	-3%	19%
COC(=O)c1ccc(NC(=O)CN2C(=O)C3C4C=CC(C4)C3C2=O)cc1 (configuration not stated)	3%	5%	14%	20µM*	4%[10 µM]
O=C(OCC(=O)N1CCN(C(=O)c2ccco2)CC1)c1ccccc1C(=O)c1ccccc1	-5%	-2%	-6%	-1%	-9%[10 µM]
Cc1cc2c(c(=O)n1CC1CCCO1)C(c1ccc3c(c1)OCO3)C(C#N)=C(N)O2 (configuration not stated)	11µM*	-1%	17%	-16%	-27%
CCOC(=O)C1(Cc2cccc(F)c2)CCN(CC(O)CO)CC1 (configuration not stated)	/	/	-9%[9.22 µM]	/	-3%[10 µM]
COC(=O)[C@H](Cc1ccccc1)NC(=O)O[C@@H]1Cc2cc(OC)ccc2O[C@H]1c1cccc(OC)c1	-3%	/	/	-10%	-197%
COc1ccc(C(=S)NC2CCCCC2)cc1	-6%	?	?	/	-89%
O=C(COC(=O)c1ccc([N+](=O)[O-])o1)Nc1cccc(S(=O)(=O)N2CCOCC2)c1	1µM*	9%	-6%	-18%	-26%[10 µM]
CCn1c(C(=O)NCCCc2ccccc2)cc2sccc21	-8%	?	13%	-17%	/
CCSc1ncnc2c1sc1nc3c(cc12)COC(C)(C)C3	0.79µM*	-6%	-8%	-15%	-17%[10 µM]
CCC(=O)NC(=S)Nc1ccccc1C(=O)OC	-5%	-10%	4%	-3%	11%[10 µM]
N#Cc1c(NC(=O)/C=C/c2ccco2)sc2c1CCCC2	32µM*	?	13%	?	-82%[10 µM]
